From PubChem
D2 PAM-1: HTS Assay for Positive Allosteric Modulators of the Human D2 Dopamine Receptor: Primary Screen for Potentiators | actives 0.34% (n = 340,000) | potentiation, % at 10 µM | HEK293 T-REx D2, calcium flux, EC20 dopamine potentiation;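 active means potentiation over 3 SD above the plate norm, cut at about 30% in these data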; further: 0% is about no effect
Target sequence (P14416 whole entry, looked up): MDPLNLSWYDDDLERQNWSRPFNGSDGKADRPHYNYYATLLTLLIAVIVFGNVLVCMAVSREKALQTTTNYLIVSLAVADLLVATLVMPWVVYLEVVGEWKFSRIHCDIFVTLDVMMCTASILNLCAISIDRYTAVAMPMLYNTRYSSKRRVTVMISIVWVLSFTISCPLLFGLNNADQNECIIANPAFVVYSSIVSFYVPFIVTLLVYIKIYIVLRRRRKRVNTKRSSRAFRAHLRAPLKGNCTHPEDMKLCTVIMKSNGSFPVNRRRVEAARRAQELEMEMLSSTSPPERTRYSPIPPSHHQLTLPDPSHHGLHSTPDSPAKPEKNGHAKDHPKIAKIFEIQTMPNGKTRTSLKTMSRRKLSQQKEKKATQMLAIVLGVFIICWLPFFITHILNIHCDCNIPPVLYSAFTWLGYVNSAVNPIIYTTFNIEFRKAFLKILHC
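Primary screen. Calcium kinetics in induced HEK293 T-REx D2 cells: compound pre-addition 180 s, EC20 dopamine, 180 s more.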
D2 ag-1: HTS Assay for Allosteric Agonists of the Human D2 Dopamine Receptor: Primary Screen for Agonists | D(2) dopamine receptor (Homo sapiens), P14416 | HEK293 T-REx D2 cells, calcium flux agonist mode | activation, % at 2 µM | actives 0.53% (n = 340,000) | AID 485358, 2010;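 active means activation over 3 SD above normal in the single-dose calcium agonist read, cut at about 30% in these data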; further: 0% is about no effect
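HEK293 Trex D2 cells, tetracycline-induced, o/n 30 C 5% CO2; no-wash Ca dye, RT 30–90 min; 10-cycle baseline, 23 nl cpd added, kinetic Ca read 180 s; agonist hits = positive Ca response.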
D2 ag-2: Beta-Arrestin HTS for Positive Allosteric Modulators of the Human D2 Dopamine Receptor: Agonists; actives 0.084% (n = 360,000); activation, % (no concentration beside the values); AID 624465, 2012; DiscoveRx PathHunter D2 beta-arrestin, luminescence, 90 min; 100% = 57 uM dopamine signal; D(2) dopamine receptor (Homo sapiens), P14416; in the data active means activation above about 40%
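Agonist mode: compounds alone added to overnight-plated D2 PathHunter cells for 90 min at 37 C, with 57 uM final dopamine (EC100) defining full response. Beta-arrestin recruitment detected by chemiluminescent reagent, read after 1 h at ambient temperature.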
D2 antag: HTS Assay for Allosteric Antagonists of the Human D2 Dopamine Receptor: Primary Screen for Antagonists | D(2) dopamine receptor (Homo sapiens), P14416 | HEK293 TREx D2 cells, calcium flux, dopamine EC80 | inhibition, % at 10 µM | actives 2% (n = 340,000) | AID 485344, 2010; in the data active means inhibition above about 30%; inactive means below that, where a call was filed; further: 0% is about no effect
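Overnight-induced (tetracycline, 30 C) HEK293 T-REx cells carrying force-coupled D2 receive a no-wash calcium dye, then compound, then EC80 dopamine at 180 s; signals are read kinetically throughout.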
D2 PAM-2: Beta-Arrestin HTS for Positive Allosteric Modulators of the Human D2 Dopamine Receptor: Potentiators; D(2) dopamine receptor (Homo sapiens), P14416; potentiation, % (test concentration not listed); actives 0.23% (n = 360,000); DiscoveRx D2 beta-arrestin cells, luminescence, 90 min; 100% = 57 uM dopamine signal; in the data active means potentiation above about 50%
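PathHunter D2 cells, attached overnight at 37 deg C, received compound in DMSO plus dopamine at EC20 (50 nM final) for 90 min at 37 deg C. Beta-arrestin recruitment was read as luminescence after 1 h with detection reagent at ambient temperature.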
The depositor's hits bear a star. Most compounds without a hit are left out; they make up all but 2.4% or so of the library.

Results for CCCCNC(=O)NS(=O)(=O)c1ccc(C)cc1 ?
D2 PAM-1: 20; D2 ag-1: 1; D2 ag-2: -4; D2 antag: 33*; D2 PAM-2: -6

What do the screens show for `O=C(O)c1cccc(N/N=C/c2cccc3ccccc23)c1`?
D2 PAM-1: 47*; D2 ag-1: -1; D2 ag-2: -1; D2 antag: -6; D2 PAM-2: 5

How did CCCCOc1ccc(-c2nc(-c3cccnc3)no2)cc1 do in these assays?
D2 PAM-1: -6; D2 ag-1: 0; D2 ag-2: -1; D2 antag: 34*; D2 PAM-2: -7

Results for Brc1ccccc1OCCNCc1ccccc1 ?
D2 PAM-1: -20; D2 ag-1: 1; D2 ag-2: 0; D2 antag: 94*; D2 PAM-2: -17

Results for CN(CC(=O)Nc1ccc(Cl)c(C(F)(F)F)c1)C(=O)c1cccs1 ?
D2 PAM-1: 1; D2 ag-1: 0; D2 ag-2: 0; D2 antag: 14; D2 PAM-2: -4

How did CC(C)(C)c1cc(C(=O)NNC(=O)Nc2cccc(Cl)c2)n(Cc2ccccc2)n1 do in these assays?
D2 PAM-1: -14; D2 ag-1: 1; D2 ag-2: -5; D2 antag: 50*; D2 PAM-2: -21

Results for CCN(CC)CCNC(=O)c1cc(Nc2ccc(OC)c(OC)c2)nc2ccccc12 ?
D2 PAM-1: 12; D2 ag-1: 0; D2 ag-2: 0; D2 antag: 43*; D2 PAM-2: -23

How did Cc1csc2nc(-c3cccc(NC(=O)C(C)C)c3)cn12 do in these assays?
D2 PAM-1: -11

What do the screens show for `O=C(c1ccc(Oc2ccc([N+](=O)[O-])cc2)cc1)N1CCCCCC1`?
D2 PAM-1: -3; D2 ag-1: -1; D2 ag-2: -6; D2 antag: 3; D2 PAM-2: -3

What do the screens show for `Cc1nc2nc(SCC(=O)N(C)Cc3ccccc3)nn2c(C)c1Cc1ccccc1Cl`?
D2 PAM-1: 15; D2 ag-1: 1

What do the screens show for `CCCN[C@H]1CCc2nc(N)sc2C1`?
D2 ag-2: 74*; D2 PAM-2: 80*

How did Cc1cc(C)cc(OCc2cc(=O)n3c(-c4ccccc4)csc3n2)c1 do in these assays?
D2 PAM-1: 1; D2 ag-1: 1

How did CCOC(=O)C1=C(CS(=O)(=O)c2ccc(F)cc2)NC(=O)NC1c1ccc(OCC)c(OC)c1 (centres undefined) do in these assays?
D2 PAM-1: 6; D2 ag-1: -1

Results for N#Cc1c(/N=C/c2ccc(Br)s2)sc2c1CCC2 ?
D2 PAM-1: 3; D2 ag-1: 0; D2 ag-2: 9; D2 antag: -30; D2 PAM-2: 2

What do the screens show for `COc1ccc(NC(=O)CCS(=O)(=O)c2ccc3c(c2)n(C)c(=O)c(=O)n3C)cc1Cl`?
D2 PAM-1: 1; D2 ag-1: 1

How did Cc1ccc(C(C)C)c(OCCNCCc2ccccc2)c1 do in these assays?
D2 PAM-1: -22; D2 ag-1: -3; D2 ag-2: -1; D2 antag: 41*; D2 PAM-2: -15

How did CN1CCN(c2nc(Nc3ccccc3)nc(N)c2[N+](=O)[O-])CC1 do in these assays?
D2 PAM-1: -25; D2 ag-1: -1; D2 ag-2: -2; D2 antag: 83*; D2 PAM-2: -17
